Counter-ions that a name gives are not always drawn.

This test concerns replication-induced senescent mouse newborn dermal fibroblasts (NBF). Kind of test: relative cell viability of senescent cells (fraction); higher = less killing of senescent cells. Particulars: 1 µM; 3 days. The procedure: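 Replication-induced senescent newborn mouse skin fibroblasts (NBFs) in 24-well plates were treated with a Selleck FDA-approved drug library at 1 µM for 3 days.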
The compound `Cc1cnc(NC(=O)C2=C(O)c3ccccc3S(=O)(=O)N2C)s1` [Meloxicam] displayed a relative cell viability of 1.17. As to `C[C@H](N[C@@H](CCc1ccccc1)C(=O)O)C(=O)N1CCC[C@H]1C(=O)O` [Enalaprilat Dihydrate], the relative cell viability came to 0.862. `O=C(O)c1ccc(-n2nc(-c3ccccc3O)nc2-c2ccccc2O)cc1` [Deferasirox] displayed a relative cell viability of 1.07. The figure for `COc1cc([C@@H]2c3cc4c(cc3[C@@H](O[C@@H]3O[C@@H]5CO[C@@H](c6cccs6)O[C@H]5[C@H](O)[C@H]3O)[C@H]3COC(=O)[C@H]23)OCO4)cc(OC)c1O` [Teniposide] is 1.08.

As to `O=C1[C@H](CC[C@H](O)c2ccc(F)cc2)[C@@H](c2ccc(O)cc2)N1c1ccc(F)cc1` [Ezetimibe], the relative cell viability was 0.901. The figure for `CCCC(CCC)C(=O)O` [Valproic acid sodium salt (Sodium valproate)] is 1.11. The figure for `O=C(/C=C/c1cccc(S(=O)(=O)Nc2ccccc2)c1)NO` [Belinostat (PXD101)] is 0.941; for `Cn1ccnc1S` [Methimazole] it is 0.994; for `COc1cc(Nc2ncc3c(n2)-c2ccc(Cl)cc2C(c2c(F)cccc2OC)=NC3)ccc1C(=O)O` [Alisertib (MLN8237)] it is 0.0819. The figure for `O=C(C1CCCCC1)N1CC(=O)N2CCc3ccccc3C2C1` (stereo not given) [Praziquantel] is 1.07. Regarding `C[C@]1(c2nc3c(C(N)=O)cccc3[nH]2)CCCN1` [Veliparib (ABT-888)], the relative cell viability was 0.885. The figure for `C[C@H](NCc1ccc(OCc2cccc(F)c2)cc1)C(N)=O` [Safinamide Mesylate] is 0.955; for `C[C@H](Cc1cc2c(c(C(N)=O)c1)N(CCCO)CC2)NCCOc1ccccc1OCC(F)(F)F` [Silodosin] it is 0.806. Under `CC[C@H]1OC(=O)[C@H](C)[C@@H](O[C@H]2C[C@@](C)(OC)[C@@H](O)[C@H](C)O2)[C@H](C)[C@@H](O[C@@H]2O[C@H](C)C[C@H](N(C)C)[C@H]2O)[C@](C)(O)C[C@@H](C)C(=O)[C@H](C)[C@@H](O)[C@]1(C)O` [Erythromycin] stands 0.796; under `O=S(=O)(O)CCS` [Mesna], 1.04; under `C[C@@](Cc1ccc(O)c(O)c1)(NN)C(=O)O` [Carbidopa], 1.05. Under `COc1cc(Nc2nc3ccccc3nc2NS(=O)(=O)c2ccc(NC(=O)c3ccc(C)c(OC)c3)cc2)cc(OC)c1` stands 0.969; under `CCN(CC)C(=S)SSC(=S)N(CC)CC` [Disulfiram], 1.13. `CC(=O)Oc1ccccc1C(=O)Nc1ncc([N+](=O)[O-])s1` [Nitazoxanide] returned a relative cell viability of 0.698.

Regarding `COc1ccccc1OCC(O)COC(N)=O` (stereo not given) [Methocarbamol], the relative cell viability turned out to be 1.03. The figure for `CCCCC1=NC2(CCCC2)C(=O)N1Cc1ccc(-c2ccccc2-c2nnn[nH]2)cc1` [Irbesartan] is 0.868; for `CS(=O)(=O)c1ccc(C(=O)Nc2ccc(Cl)c(-c3ccccn3)c2)c(Cl)c1` [Vismodegib (GDC-0449)] it is 0.521; for `O=c1[nH]c(=O)n([C@H]2C[C@H](O)[C@@H](CO)O2)cc1C(F)(F)F` [Trifluridine] it is 0.971. Under `CO/N=C(\C(=O)N[C@@H]1C(=O)N2C(C(=O)OCOC(=O)C(C)(C)C)=C(/C=C\c3scnc3C)CS[C@H]12)c1csc(N)n1` [Cefditoren Pivoxil] stands 0.949. With `Clc1ccc(C(Cn2ccnc2)OCc2c(Cl)cccc2Cl)c(Cl)c1` (stereo not given) [Isoconazole nitrate], the relative cell viability worked out at 0.937. The figure for `C[C@]12CCC(=O)C=C1CC[C@@H]1[C@@H]2[C@@H](O)C[C@@]2(C)[C@H]1CC[C@]2(O)C(=O)CO` [Hydrocortisone] is 0.786. The figure for `CCOc1nc2cccc(C(=O)O)c2n1Cc1ccc(-c2ccccc2-c2nnn[nH]2)cc1` [Candesartan] is 1.02; for `CCCCC[C@H](O)/C=C/[C@H]1[C@H](O)CC(=O)[C@@H]1CCCCCCC(=O)O` [Alprostadil] it is 0.875. The figure for `CC(C)c1cc(C(=O)N2Cc3ccc(CN4CCN(C)CC4)cc3C2)c(O)cc1O` is 0.0951; for `CN1CC(=O)N2[C@H](c3ccc4c(c3)OCO4)c3[nH]c4ccccc4c3C[C@@H]2C1=O` [Tadalafil] it is 0.318; for `Nc1nc(Cl)nc2c1ncn2[C@H]1C[C@H](O)[C@@H](CO)O1` [Cladribine] it is 0.924. On to `Clc1ccc(CCC(Cn2ccnc2)Sc2c(Cl)cccc2Cl)cc1` (stereo not given) [Butoconazole nitrate], for which the relative cell viability was 1.14. Under `C[C@]1(O)C[C@@H](c2nc(-c3ccc4ccc(-c5ccccc5)nc4c3)c3c(N)nccn32)C1` [Linsitinib (OSI-906)] stands 0.445; under `OCCOCCN1CCN(C2=Nc3ccccc3Sc3ccccc32)CC1` [Quetiapine Fumarate], 1.13; under `C[C@H](Cn1cnc2c(N)ncnc21)OCP(=O)(O)O` [Tenofovir], 0.893. The figure for `CNC(=O)c1cc(Oc2ccc(NC(=O)Nc3ccc(Cl)c(C(F)(F)F)c3)c(F)c2)ccn1` [Regorafenib (BAY 73-4506)] is 0.958. For `C[C@@H]1C/C=C/C=C/C=C/C=C/[C@H](O[C@@H]2O[C@H](C)[C@@H](O)[C@H](N)[C@@H]2O)C[C@@H]2O[C@](O)(C[C@@H](O)C[C@H]3O[C@@H]3/C=C/C(=O)O1)C[C@H](O)[C@H]2C(=O)O` [Natamycin], the relative cell viability stood at 0.0794. As for `CC(C)Cn1cnc2c(N)nc3ccccc3c21` [Imiquimod], the relative cell viability amounted to 0.273. Under `CCC(C)(C)c1ccc(CC(C)CN2C[C@@H](C)O[C@@H](C)C2)cc1` (stereo not given in full) [Amorolfine HCl] stands 1.09; under `CNC(=O)c1ccc2cc([C@@]3(O)CCn4cncc43)ccc2c1` [TAK-700 (Orteronel)], 0.282.

These data come from the supplement of paper PMC7184167.
